According to article PMC7862700, “An all-to-all approach to the identification of sequence-specific readers for epigenetic DNA modifications on cytosine”:

Columns and labels:
Assay in all cases: DAPPL (digital affinity profiling via proximity ligation, sequencing); 10 mM Tris-HCl pH 7.5, 50 mM NaCl, 1 mM DTT, 4% glycerol, room temperature, 30 min; GST-TFs on glutathione beads, 16-mer random dsDNA library, 0.1% formaldehyde crosslink after washing; high values mean tight binding
Details in all cases: protein: recombinant; tags: N-terminal GST; dsDNA, one strand shown
[1] = molecular target: T1, ERF (Homo sapiens, UniProt P50548 1-548)
T1 sequence: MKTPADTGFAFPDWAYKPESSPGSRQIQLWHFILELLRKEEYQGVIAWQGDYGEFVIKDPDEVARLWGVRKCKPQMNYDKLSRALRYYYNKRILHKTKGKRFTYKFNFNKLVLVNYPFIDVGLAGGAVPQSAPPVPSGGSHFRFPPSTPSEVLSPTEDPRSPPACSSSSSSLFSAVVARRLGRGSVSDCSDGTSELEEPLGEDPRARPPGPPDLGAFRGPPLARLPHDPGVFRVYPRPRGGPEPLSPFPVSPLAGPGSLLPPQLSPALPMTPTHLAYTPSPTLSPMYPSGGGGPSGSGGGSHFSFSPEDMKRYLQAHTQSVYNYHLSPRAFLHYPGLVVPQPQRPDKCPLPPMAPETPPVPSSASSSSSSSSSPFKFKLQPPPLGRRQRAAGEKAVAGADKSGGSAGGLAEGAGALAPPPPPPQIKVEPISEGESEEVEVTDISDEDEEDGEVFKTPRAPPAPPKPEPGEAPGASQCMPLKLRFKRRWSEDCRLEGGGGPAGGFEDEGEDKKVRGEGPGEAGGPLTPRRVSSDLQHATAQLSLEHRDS
Procedure, shortened: (§1)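 Sequencing on an Illumina NextSeq500 followed washing, crosslinking with 0.1% formaldehyde, proximity ligation (BsaI/T4 ligase, 1 h, 37 °C) and PCR amplification of pools that had been incubated for 30 min at room temperature with 200 nmole of a random double-stranded 16-mer DNA library in Tris/NaCl/DTT/glycerol buffer. Each pool held DNA-barcoded human transcription factors, expressed in yeast as GST fusions and captured on glutathione beads, plus a tag-only sample. Binding signal is a hexamer's read frequency for a factor divided by its frequency in the tag-only sample.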

[2] = molecular target: T2, ETV3L (Homo sapiens, UniProt Q6ZN32 1-361)
T2 sequence: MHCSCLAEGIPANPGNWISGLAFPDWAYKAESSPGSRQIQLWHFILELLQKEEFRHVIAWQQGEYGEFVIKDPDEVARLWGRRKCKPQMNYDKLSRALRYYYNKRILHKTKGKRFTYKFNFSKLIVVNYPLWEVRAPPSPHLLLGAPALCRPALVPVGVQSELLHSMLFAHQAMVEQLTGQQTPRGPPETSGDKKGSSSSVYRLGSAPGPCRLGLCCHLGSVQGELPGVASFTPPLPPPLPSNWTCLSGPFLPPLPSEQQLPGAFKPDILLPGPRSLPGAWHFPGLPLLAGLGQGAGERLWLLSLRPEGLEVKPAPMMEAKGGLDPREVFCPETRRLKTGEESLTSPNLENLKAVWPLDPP
Procedure, shortened: as §1

[3] = molecular target: T3, ETS2 (Homo sapiens, UniProt P15036 1-469)
T3 sequence: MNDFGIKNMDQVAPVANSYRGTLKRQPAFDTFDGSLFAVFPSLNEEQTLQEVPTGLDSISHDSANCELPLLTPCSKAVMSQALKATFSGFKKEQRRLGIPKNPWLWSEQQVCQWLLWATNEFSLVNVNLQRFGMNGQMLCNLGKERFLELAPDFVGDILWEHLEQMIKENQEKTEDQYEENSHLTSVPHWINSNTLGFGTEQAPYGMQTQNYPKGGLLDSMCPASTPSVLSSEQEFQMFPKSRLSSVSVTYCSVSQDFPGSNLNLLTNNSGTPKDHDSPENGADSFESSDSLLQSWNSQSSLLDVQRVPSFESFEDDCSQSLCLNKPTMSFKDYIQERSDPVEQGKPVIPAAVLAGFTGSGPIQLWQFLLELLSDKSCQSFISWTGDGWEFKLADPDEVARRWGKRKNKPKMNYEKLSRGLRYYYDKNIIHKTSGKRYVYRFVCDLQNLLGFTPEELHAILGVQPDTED
Procedure, shortened: as §1

[4] = molecular target: T4, SPDEF (Homo sapiens, UniProt O95238 1-335)
T4 sequence: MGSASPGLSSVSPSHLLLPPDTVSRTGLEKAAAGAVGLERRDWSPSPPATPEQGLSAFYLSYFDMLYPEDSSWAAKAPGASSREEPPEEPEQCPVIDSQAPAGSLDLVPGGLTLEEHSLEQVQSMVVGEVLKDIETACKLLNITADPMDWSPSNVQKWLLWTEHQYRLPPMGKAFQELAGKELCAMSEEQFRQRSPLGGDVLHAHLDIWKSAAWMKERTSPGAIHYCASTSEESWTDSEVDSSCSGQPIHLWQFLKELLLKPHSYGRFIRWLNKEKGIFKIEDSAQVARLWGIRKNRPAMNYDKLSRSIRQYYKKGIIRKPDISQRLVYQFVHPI
Procedure, shortened: as §1

[5] = molecular target: T5, ETV7 (Homo sapiens, UniProt Q9Y603 1-341)
T5 sequence: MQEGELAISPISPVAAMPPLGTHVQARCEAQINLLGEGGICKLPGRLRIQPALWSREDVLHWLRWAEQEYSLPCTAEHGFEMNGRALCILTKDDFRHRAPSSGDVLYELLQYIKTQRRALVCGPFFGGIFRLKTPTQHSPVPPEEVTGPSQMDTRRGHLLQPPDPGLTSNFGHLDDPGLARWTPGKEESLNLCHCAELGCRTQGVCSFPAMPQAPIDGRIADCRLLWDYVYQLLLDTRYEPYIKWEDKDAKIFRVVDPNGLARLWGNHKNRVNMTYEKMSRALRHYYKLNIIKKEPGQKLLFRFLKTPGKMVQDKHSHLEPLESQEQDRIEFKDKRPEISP
Procedure, shortened: as §1

[6] = molecular target: T6, ELF5 (Homo sapiens, UniProt Q9UKW6-2 1-255)
T6 sequence: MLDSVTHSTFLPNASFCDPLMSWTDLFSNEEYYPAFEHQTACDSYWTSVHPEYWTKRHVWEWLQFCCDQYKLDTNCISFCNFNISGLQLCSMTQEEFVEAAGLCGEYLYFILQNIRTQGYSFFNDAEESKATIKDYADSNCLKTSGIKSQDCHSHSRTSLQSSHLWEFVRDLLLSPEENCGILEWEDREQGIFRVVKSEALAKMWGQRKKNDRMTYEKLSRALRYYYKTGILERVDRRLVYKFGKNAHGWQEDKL
Procedure, shortened: as §1

[7] = molecular target: T7, ETV3 (Homo sapiens, UniProt P41162-2 1-143)
T7 sequence: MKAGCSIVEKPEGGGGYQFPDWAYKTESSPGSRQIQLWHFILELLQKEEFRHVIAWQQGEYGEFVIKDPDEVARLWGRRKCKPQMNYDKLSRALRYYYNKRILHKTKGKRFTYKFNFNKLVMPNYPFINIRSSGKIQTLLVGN
Procedure, shortened: as §1

[8] = molecular target: ETV6 (Homo sapiens, UniProt P41212 1-452)
Sequence of ETV6 (P41212 whole entry): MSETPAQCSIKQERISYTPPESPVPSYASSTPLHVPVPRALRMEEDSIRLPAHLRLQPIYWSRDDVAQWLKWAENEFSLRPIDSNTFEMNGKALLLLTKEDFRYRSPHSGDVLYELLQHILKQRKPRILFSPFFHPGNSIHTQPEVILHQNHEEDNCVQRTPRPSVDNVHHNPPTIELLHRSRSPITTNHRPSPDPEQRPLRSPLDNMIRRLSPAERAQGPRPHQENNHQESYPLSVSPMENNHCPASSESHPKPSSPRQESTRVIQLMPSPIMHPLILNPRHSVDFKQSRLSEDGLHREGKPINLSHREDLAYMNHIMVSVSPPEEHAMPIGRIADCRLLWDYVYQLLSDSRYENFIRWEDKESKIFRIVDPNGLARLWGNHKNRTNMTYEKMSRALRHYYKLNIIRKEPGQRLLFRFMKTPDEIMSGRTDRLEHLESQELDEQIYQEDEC
Procedure, shortened: as §1

Row | Sequence | binding signal [1] | binding signal [2] | binding signal [3] | binding signal [4] | binding signal [5] | binding signal [6] | binding signal [7] | binding signal [8]
1 | ACGTAC | 1.16 fold enrichment (6-mer frequency, TF over GST control) | 1.12 fold enrichment (6-mer frequency, TF over GST control) | 1.19 fold enrichment (6-mer frequency, TF over GST control) | 1.13 fold enrichment (6-mer frequency, TF over GST control) | 1.24 fold enrichment (6-mer frequency, TF over GST control) | 1.15 fold enrichment (6-mer frequency, TF over GST control) | 1.12 fold enrichment (6-mer frequency, TF over GST control) | 1.25 fold enrichment (6-mer frequency, TF over GST control)
2 | TACGTT | 1.3 fold enrichment (6-mer frequency, TF over GST control) | 1.32 fold enrichment (6-mer frequency, TF over GST control) | 1.21 fold enrichment (6-mer frequency, TF over GST control) | 1.22 fold enrichment (6-mer frequency, TF over GST control) | 1.34 fold enrichment (6-mer frequency, TF over GST control) | 1.27 fold enrichment (6-mer frequency, TF over GST control) | 1.27 fold enrichment (6-mer frequency, TF over GST control) | 1.38 fold enrichment (6-mer frequency, TF over GST control)
3 | TTTCTG | 1.44 fold enrichment (6-mer frequency, TF over GST control) | 1.29 fold enrichment (6-mer frequency, TF over GST control) | 1.37 fold enrichment (6-mer frequency, TF over GST control) | 1.46 fold enrichment (6-mer frequency, TF over GST control) | 1.39 fold enrichment (6-mer frequency, TF over GST control) | 1.42 fold enrichment (6-mer frequency, TF over GST control) | 1.3 fold enrichment (6-mer frequency, TF over GST control) | 1.46 fold enrichment (6-mer frequency, TF over GST control)
4 | TTGCTG | 1.28 fold enrichment (6-mer frequency, TF over GST control) | 1.26 fold enrichment (6-mer frequency, TF over GST control) | 1.21 fold enrichment (6-mer frequency, TF over GST control) | 1.18 fold enrichment (6-mer frequency, TF over GST control) | 1.37 fold enrichment (6-mer frequency, TF over GST control) | 1.14 fold enrichment (6-mer frequency, TF over GST control) | 1.23 fold enrichment (6-mer frequency, TF over GST control) | 1.13 fold enrichment (6-mer frequency, TF over GST control)
5 | TTCGAG | 1.23 fold enrichment (6-mer frequency, TF over GST control) | 1.36 fold enrichment (6-mer frequency, TF over GST control) | 1.26 fold enrichment (6-mer frequency, TF over GST control) | 1.19 fold enrichment (6-mer frequency, TF over GST control) | 1.18 fold enrichment (6-mer frequency, TF over GST control) | 1.14 fold enrichment (6-mer frequency, TF over GST control) | 1.09 fold enrichment (6-mer frequency, TF over GST control) | 1.28 fold enrichment (6-mer frequency, TF over GST control)
6 | ATTGCC | 1.15 fold enrichment (6-mer frequency, TF over GST control) | 1.34 fold enrichment (6-mer frequency, TF over GST control) | 1.25 fold enrichment (6-mer frequency, TF over GST control) | 1.18 fold enrichment (6-mer frequency, TF over GST control) | 1.22 fold enrichment (6-mer frequency, TF over GST control) | 1.22 fold enrichment (6-mer frequency, TF over GST control) | 1.31 fold enrichment (6-mer frequency, TF over GST control) | 1.26 fold enrichment (6-mer frequency, TF over GST control)
7 | CTCCGC | 1.47 fold enrichment (6-mer frequency, TF over GST control) | 1.56 fold enrichment (6-mer frequency, TF over GST control) | 1.52 fold enrichment (6-mer frequency, TF over GST control) | 1.54 fold enrichment (6-mer frequency, TF over GST control) | 1.31 fold enrichment (6-mer frequency, TF over GST control) | 1.48 fold enrichment (6-mer frequency, TF over GST control) | 1.59 fold enrichment (6-mer frequency, TF over GST control) | 1.44 fold enrichment (6-mer frequency, TF over GST control)
